# Assay outcomes (PubChem BioAssay)
# HT1080 IDH1KD tx: kills HT-1080 cells with IDH1 knockdown. HT-1080 IDH1 knockdown viability, ATP luminescence, 48 h. Potency, µM (doses to about 46.1 µM), for inactives: at the highest dose activity, negative = toxicity, most hits filed as cytotoxic. actives 2% (n = 360,000). AID 686971;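 further: 0% = DMSO wells and -100% = cell-free medium wells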
#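 Cytotoxicity counter-line: IDH1KD HT-1080, 48 h, CellTiter-Glo. Curves classed by r2, magnitude and activity.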
# KB-V1 cytotox: kills drug-selected multidrug resistant KB-V1 cells; actives 3.4% (n = 400,000); KB-V1 MDR cells viability, CellTiter-Glo, 72 h; Potency, µM (series often up to 46.1 µM), hits mostly cytotoxic; AID 1347076; further: on the % scale 0 is the no-effect control and ±100 the full control effect; nearly all actives have a fitted effect of over 60% in size
#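 KB-V1 cells (P-gp-expressing MDR subline of KB-3-1) in phenol-red-free DMEM with 10% FBS were exposed to library compounds over a concentration series for 72 h at 37 degrees C. Viability read by CellTiter-Glo luminescence; concentration-effect curves fitted after normalization.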
# KB-3-1 cytotox: KB-3-1 parental cell cytotoxicity; KB-3-1 viability, CellTiter-Glo ATP luminescence, 72 h; Potency, µM (titrated, usually from 46.1 µM), most hits filed as cytotoxic; actives 1.4% (n = 400,000); AID 1347075; further: on the % scale 0 is the no-effect control and ±100 the full control effect; nearly all actives have a fitted effect of over 60% in size
#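 Parental KB-3-1 adenocarcinoma cells in phenol-red-free DMEM with 10% FBS were pin-treated with compounds at several concentrations, incubated 72 h at 37 °C, and viability read by CellTiter-Glo luminescence; concentration-effect curves were fitted after normalization.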
# SW480 rereplic: induces DNA re-replication in SW480 colon adenocarcinoma cells. actives 1.8% (n = 340,000). SW480 DNA re-replication, Hoechst DNA content imaging, 48 h. Potency, µM (top dose mostly 46.1 µM), for inactives: top-dose re-replication activation, usual class: activators; further: % of control where 0% means no effect; nearly all actives have a fitted effect of over 55% in size
#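 DNA re-replication was detected as more nuclei of elevated Hoechst intensity after 48 hr exposure to compound (23 nL pinned per well of 250 cells).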
# MCF10A rereplic: inducers of DNA re-replication in MCF 10A breast cells | MCF 10A DNA re-replication, Hoechst nuclear intensity, 48 h | Potency, µM (highest dose often 46.1 µM), without a hit: top-dose activity, positive = re-replication, usual class: activators | actives 2.9% (n = 350,000); further: % of control where 0% means no effect; nearly all actives have a fitted effect of over 50% in size
# HT1080NT lethal: kills 2HG-producing HT-1080-NT fibrosarcoma cells; HT-1080-NT fibrosarcoma viability, CellTiter-Glo ATP luminescence, 48 h; Potency, µM (series often up to 46.1 µM), inactives show at the top dose activity, negative = less viability, actives largely listed as cytotoxic; actives 1.6% (n = 360,000);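 further: NT is the 2HG producing partner of a matched IDH1 knockdown line; 0% = DMSO-treated cells and -100% = media-only wells without cells; nearly all actives have a fitted effect of over 55% in size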
#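 HT-1080-NT fibrosarcoma cells (2HG-overproducing), 750 cells/well in RPMI with 5% FBS, dosed after 2 h and incubated 48 h at 37C. CellTiter-Glo luminescence normalized to DMSO and no-cell wells; concentration-response curves fitted and classed.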
# The depositor's hits bear a star; i = inactive; ? = inconclusive; . = no result given; [ ] = dose if it differs, or a comment. Shown are actives, neighbours in structure and some others; about 8% of the full set was active somewhere. The call rests on the fitted dose curve; in most records, active means well fitted curve in the direction sought with a large enough effect; inconclusive means small, poorly fitted or top-dose-only effect, or another doubt; inactive means no such curve, though single readings can be large; an effect the other way counts as inactive or inconclusive. Potency means the concentration at half of the fitted maximal effect.
SMILES,HT1080 IDH1KD tx,KB-V1 cytotox,KB-3-1 cytotox,SW480 rereplic,MCF10A rereplic,HT1080NT lethal
O=C(COc1ccc2ccccc2c1Br)N1CCN(c2ccccn2)CC1,-14%,23µM*,?,?,97%,-9%
COc1cc2nc(CN3CCN(S(=O)(=O)c4ccc(Br)cc4)CC3)[nH]c(=O)c2cc1OC,?,i,i,-4%,?,-20%
CCOC(=O)N1CCN(c2ncc3c(n2)CC(c2ccc(Cl)cc2)CC3=O)CC1 (configuration not stated),.,16µM*,i,.,.,.
O=C(O)CSCC(=O)N1N=C2/C(=C/c3ccccc3)CCCC2C1c1ccccc1 (configuration not stated),-2%,i,i,-3%,-10%,-8%
O=C(Nc1ccc(F)c(F)c1)C1CCN(S(=O)(=O)c2cccc3nonc23)CC1,-14%,12µM*,?,-5%,12%,?
COc1ccc(OC)c(NC(=S)NCCSc2ccc(C)cc2)c1,0%,23µM*,i,0%,0%,5%
O=C(c1cc2c(F)cccc2s1)N1CCCC1,8%,i,i,-9%,4%,14%
COc1ccc(-c2c(-c3ccc(O)cc3O)n[nH]c2C(F)(F)F)cc1,?,i,i,12µM*,?,?
Clc1ccccc1C1Nc2cccc3cccc(c23)N1,-2%,i,i,-12%,18%,-3%
CCCCCCOC(=O)c1ccc(N)cc1,?,i,i,0%,23µM*,?
COc1cccc(-n2nnnc2SCC(=O)NCCc2ccccc2)c1,-2%,i,i,-2%,-1%,0%
C=C1C(=O)CC2=C1[C@](Cc1ccc(F)cc1)(C(=O)OC)N(C(=O)c1ccccc1)C2,?,i,?,.,.,?
O=C(NCCC1CCCCN1S(=O)(=O)c1cccs1)C(=O)NCc1ccccc1 (configuration not stated),-16%,15µM*,?,?,?,-22%
Cc1ccnc(NCc2cc(C)ccc2O)c1,-20%,i,i,9%,?,-4%
CC(O)CNc1ccc(-c2nn(C)c(=O)c3ccccc23)cc1[N+](=O)[O-] (configuration not stated),-13%,6.5µM*,9.2µM*,-4%,4%,-16%
COc1ccccc1NS(=O)(=O)c1ccc(NN=C2CCCCC2)c([N+](=O)[O-])c1,-3%,16µM*,i,12%,5%,-11%
Cc1ccc(OC(=O)c2cc(-c3ccc(Cl)cc3)on2)c(C)c1,.,i,i,.,.,.
CCOc1ccccc1OCCNC1CCCC1,6%,i,i,23µM*,?,0%
CCOC(=O)C1(CCOc2ccccc2)CCN(Cc2cc(OC)c3c(c2)OCO3)CC1,18µM*,i,?,?,?,18µM*
O=C(NNc1ccc(Cl)cc1)c1sccc1Cl,8.2µM*,i,i,1%,?,?
CNc1ccc(Br)cc(C(=O)/C=C/c2cccc(OC)c2)c1=O,?,?,?,?,18µM*,?
O=C(NCc1cccs1)c1nc2c(nnn2Cc2ccccc2Cl)c(=O)[nH]1,3.3µM*,8.2µM*,5.8µM*,?,?,4.6µM*
CCc1ccccc1NC(=O)c1cc(-c2cccs2)on1,8%,i,i,-4%,-6%,3%
Cc1sc2ccccc2[n+]1CCc1ccccc1,.,i,i,.,.,.
COc1cc(C(=O)NCCC(C)C)ccc1OCc1ccc(Cl)cc1Cl,-6%,15µM*,?,-2%,?,-6%
SMILES,HT1080 IDH1KD tx,KB-V1 cytotox,KB-3-1 cytotox,SW480 rereplic,MCF10A rereplic,HT1080NT lethal
COc1ccc(CN(CCCN2CCOCC2)C(=O)Nc2ccccc2)cc1OC,1%,7.3µM*,i,-3%,-4%,12%
O=C(NN=C(Cc1ccccc1)Cc1ccccc1)c1ccc(F)cc1,2%,i,i,1%,3%,-1%
Cc1ccc(S(=O)(=O)c2cn(C)c3cc(N4CCN(C)CC4)c(F)cc3c2=O)c(C)c1,?,i,i,1.6µM*,-2%,21µM*
O=c1c2ccccc2sn1-c1ccccc1F,?,?,?,.,.,-9%
O=C(CN1C(=O)CSC1=O)Nc1ccccc1F,-9%,i,i,-8%,9%,-3%
C=CCN1C(=O)/C(=C2/Sc3ccc(OC)cc3N2C)SC1=Nc1ccccc1,-2%,i,i,7.3µM*,?,2%
O=C(CSCCc1ccccn1)Nc1ccc(Br)cn1,6%,21µM*,i,-12%,13%,5%
O=C(NCC(=O)N1CCN(Cc2ccccc2)CC1)c1ccc(Cl)cc1,-4%,i,?,1%,3%,17%
CC(NC(=O)CC(c1ccccc1)c1cc(Cl)ccc1O)c1ccccc1 (configuration not stated),?,21µM*,?,14%,?,-15%
O=C(CSc1nnc2scc(-c3ccc(Cl)cc3)n12)Nc1ccccc1F,.,i,i,.,.,.
CCCCC(=O)NC(=S)Nc1cccc(Cl)c1N1CCCCC1,-16%,21µM*,i,14%,?,0%
Cc1noc(C)c1C(=O)OCC(=O)c1c(N)n(CC(C)C)c(=O)n(C)c1=O,2%,i,i,-13%,1%,2%
O=S(=O)(Nc1cccc(CO)c1)c1cccs1,1%,i,0.21µM*,26%,-2%,-5%
COc1ccc(NS(=O)(=O)c2ccc(NC(C)=O)cc2)c(OC)c1,-29%,i,i,?,?,-22%
Cc1c(C)c2ccc(O)c(CN3CCN(C)CC3)c2oc1=O,28%,i,i,2%,-7%,27%
O=C(CN1CCN(c2ncccn2)CC1)Nc1ccccc1-n1cccc1,5%,12µM*,i,-1%,-12%,0%
